The text below walks through data of PubChem BioAssay (NCATS).

Assay [1] is described as follows: qHTS profiling for inhibitors of Plasmodium falciparum proliferation (AID 504749).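 For activity, negative = inhibition: 0% = DMSO vehicle and full inhibition = artemisinin control.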 Note: nearly all actives have a fitted effect of over 60% in size. The settings on record: P. falciparum in erythrocytes, SYBR Green DNA, 72 h. Summed up:
(§1)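 P. falciparum-infected erythrocytes (0.3% parasitemia, 2.5% hematocrit final) were exposed to compounds for 72 h at 37 C in 5% CO2, then lysed with SYBR Green buffer overnight at room temperature; parasite DNA fluorescence was normalized to artemisinin and DMSO controls.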
Background: Quantitative high-throughput screening tests each substance at several concentrations.

The next assay deals with 3D7. Described as above. The settings on record: P. falciparum in erythrocytes, SYBR Green DNA, 72 h; series mostly up to 28.7 µM. Summed up:
as §1

A further assay deals with C2A. Described as above. The settings on record: P. falciparum in erythrocytes, SYBR Green DNA, 72 h; series mostly up to 28.7 µM. Summed up: as §1
Another assay has as its system CP191. The description is as above. The settings on record: P. falciparum in erythrocytes, SYBR Green DNA, 72 h; series mostly up to 28.7 µM. Summed up:
as §1

The subject of the next assay is CP201. Described as above. The settings on record: P. falciparum in erythrocytes, SYBR Green DNA, 72 h; series mostly up to 28.7 µM. Summed up:
as §1

The next assay has as its system 7G8. The description is as above. The settings on record: P. falciparum in erythrocytes, SYBR Green DNA, 72 h; series mostly up to 28.7 µM. Summed up:
as §1

The subject of a further assay is CP192. The description is as above. The settings on record: P. falciparum in erythrocytes, SYBR Green DNA, 72 h; series mostly up to 28.7 µM. The essentials:
as §1

In a further assay the test system is CP194. The description is as above. The settings on record: P. falciparum in erythrocytes, SYBR Green DNA, 72 h; series mostly up to 28.7 µM. The essentials:
as §1

In a further assay the test system is AA1029. Described as above. The settings on record: P. falciparum in erythrocytes, SYBR Green DNA, 72 h; series mostly up to 28.7 µM. Summed up: as §1
The test system of another assay is ATS189. The description is as above. The settings on record: P. falciparum in erythrocytes, SYBR Green DNA, 72 h; series mostly up to 28.7 µM. The essentials:
as §1

A further assay deals with ATS95. The description is as above. The settings on record: P. falciparum in erythrocytes, SYBR Green DNA, 72 h; series mostly up to 28.7 µM. The essentials:
as §1

For the next assay, the system named is CP185. The assay is described as above. The settings on record: P. falciparum in erythrocytes, SYBR Green DNA, 72 h; series mostly up to 28.7 µM. Summed up:
as §1

Another assay relates to AS120. Described as above. The settings on record: P. falciparum in erythrocytes, SYBR Green DNA, 72 h; series mostly up to 28.7 µM. Summed up:
as §1

Setting [2] is: at 28.7 µM (top of the series), parasite line A.
The mark [3] stands for this setting: at 28.7 µM (top of the series), parasite line B.
Setting [4] is: at 12.8 µM (top of the series), parasite line A.
The mark [5] stands for this setting: at 12.8 µM (top of the series), parasite line B.

SMILES strings stand for the structures. Inconclusive results are not listed. Values without a mark were called inactive. Active and inactive are the calls of the source. Calls come from the whole dose curve; as a rule, active = well fitted inhibition curve with a large enough effect; inconclusive = small, poorly fitted or top-dose-only effect; inactive = flat fitted curve, though single readings scatter.
Potency is the fitted concentration of half-maximal effect.

For `CC(CN(C)C)C(C)(O)Cc1ccc(Cl)cc1` (stereo not given), the activity, negative = inhibition in assay [1] (setting [2]) was 6.13%; in [1] (setting [3]) it was 10.7%. In addition, the Potency result in the assay on 3D7 and with C2A was “inactive” throughout. Besides, the compound was called inactive with CP191 and in the assay on CP201.

In the case of `Cc1cc(-n2nc3ccc(Cl)cc3n2)c(O)c(C(C)(C)C)c1`, the Potency entry in the assay with 3D7 and in the assay on 7G8 was “inactive” in each case. For the same compound, the outcome in the assay with CP192, with CP194 and in the assay on CP201 was inactive.

With `COc1ccc2cc(CCC(C)=O)ccc2c1`, the activity, negative = inhibition was 8.55% in [1] (setting [4]) and 1.23% in [1] (setting [5]). Also, the Potency result with 3D7, in the assay with 7G8, in the assay with AA1029, with ATS189, in the assay on ATS95 and in the assay on C2A was “inactive” each time. Moreover, in the assay with CP185, the Potency result was “inactive”. Also, the call in the assay with CP191, with CP192, with CP194 and with CP201 was inactive.

For the compound `Cc1cc(C)c(NC(=O)CN(CC(=O)O)CC(=O)O)c(C)c1Br`, the Potency entry with 3D7 and in the assay on 7G8 was “inactive” throughout. Besides, the result in the assay on CP192, in the assay on CP194 and in the assay on CP201 was inactive.

Regarding `CCCCCCCC(=O)OCC(COC(=O)CCCCCCC)OC(=O)CCCCCCC`, in [1] (setting [2]), the activity, negative = inhibition is 4.54%. In addition, the Potency result in the assay with 3D7, in the assay on 7G8, with AA1029, in the assay with AS120, in the assay with ATS189 and in the assay on ATS95 was “inactive” throughout. In addition, the Potency result with C2A and in the assay with CP185 was “inactive” each time. Also, the compound was classed as inactive with CP191, with CP192, with CP194 and in the assay on CP201.

Turning to `CC(=O)OC[C@H]1O[C@@](COC(C)=O)(O[C@H]2O[C@H](COC(C)=O)[C@@H](OC(C)=O)[C@H](OC(C)=O)[C@H]2OC(C)=O)[C@@H](OC(C)=O)[C@@H]1OC(C)=O`, the activity, negative = inhibition in assay [1] (setting [3]) was 21.3%. The Potency result in the assay with 3D7, in the assay with 7G8, in the assay with AA1029 and in the assay with C2A was “inactive” in each case. Also, the call with CP192, in the assay with CP194 and in the assay on CP201 was inactive.

For `O=C1CC[C@@H](C(=O)O)N1`, the activity, negative = inhibition in assay [1] (setting [2]) was 0.206%; in [1] (setting [3]), 18.2%. In addition, the Potency entry with 3D7, in the assay on AA1029, in the assay on AS120, in the assay with ATS189, in the assay on ATS95 and in the assay with C2A was “inactive” throughout. For the same compound, the Potency result in the assay with CP185 is “inactive”. For the same compound, the compound was classed as inactive with CP191, with CP192, in the assay with CP194 and in the assay on CP201.

On to `CN1C[C@@H]2C[C@H]1CN2c1cc2c(cc1F)c(=O)c(C(=O)O)cn2C1CC1`, for which the compound was called inactive in the assay with CP192.

As to `Cc1cc(O)cc(C)c1Cl`, the values for the activity, negative = inhibition in assay [1] (setting [2]) and in assay [1] (setting [3]) were -2.51% and -4.56%, respectively. In addition, the Potency entry in the assay with 3D7, with AA1029, with AS120, with C2A and with CP185 was “inactive” throughout. Besides, the Potency in the assay on 7G8 was 10 µM (active). The compound was called inactive with CP192, in the assay on CP194 and in the assay on CP201.

For the compound `O=C1c2ccccc2S(=O)(=O)N1CCCCN1CCN(c2ncccn2)CC1`, the activity, negative = inhibition in assay [1] (setting [2]) was -16.2%; in assay [1] (setting [3]) it was 25.9%. Further, the Potency entry with 3D7, with AA1029, in the assay with AS120, in the assay on ATS189, in the assay with ATS95 and in the assay on C2A was “inactive” in each case. Further, in the assay with CP185, the Potency result was “inactive”. The compound was classed as inactive in the assay with CP191, with CP192, in the assay on CP194 and in the assay with CP201.

Consider `O=C1C(c2[nH]c3ccccc3c2O)=Nc2ccccc21`, for which the Potency entry in the assay on AA1029, with ATS95 and with CP185 was “inactive” in each case. Further, the outcome with CP192, in the assay with CP194 and in the assay on CP201 was inactive.

Consider `Cc1cc(OI)c(C(C)C)cc1-c1cc(C(C)C)c(OI)cc1C`, for which, in the assay with 7G8, the Potency was 7.94 µM (active). In addition, the Potency entry in the assay on CP185 was “inactive”. The result in the assay with CP194 and in the assay on CP201 was inactive.

Take `Nc1ncnc(Nc2ccccc2)n1`: in [1] (setting [2]), the activity, negative = inhibition was -28.4%. For the same compound, the Potency result in the assay on 3D7, in the assay with 7G8, in the assay on AA1029, in the assay with AS120, in the assay with ATS189 and with ATS95 was “inactive” throughout. In addition, the Potency result in the assay on C2A and with CP185 was “inactive” each time. The outcome in the assay on CP192, in the assay on CP194 and in the assay on CP201 was inactive.

`NCc1ccc(S(N)(=O)=O)cc1`: the results for the activity, negative = inhibition in assay [1] (setting [4]) and in [1] (setting [5]) were 6.73% and 11%, respectively. Besides, the Potency entry in the assay on 3D7, in the assay with AA1029, with AS120, in the assay with ATS95, with C2A and in the assay on CP185 was “inactive” in each case. The compound was called inactive in the assay on CP191, in the assay with CP192, in the assay on CP194 and in the assay on CP201.

In the case of `CCN1CC(CCN2CCOCC2)C(c2ccccc2)(c2ccccc2)C1=O` (stereo not given), the activity, negative = inhibition in assay [1] (setting [2]) is 10.7%; in assay [1] (setting [3]) it was -5.11%. Besides, the Potency result in the assay on 3D7, with AS120, in the assay with ATS95, with C2A and in the assay with CP185 was “inactive” in each case. Besides, the compound was called inactive in the assay with CP191, in the assay with CP192, in the assay on CP194 and with CP201.

Take `O=C1c2cccc(O)c2C(=O)c2c(O)cccc21`: the activity, negative = inhibition in assay [1] (setting [2]) was -0.153%; in assay [1] (setting [3]), 3.79%. Besides, the Potency result in the assay on 3D7, with AA1029, in the assay on AS120, with ATS189, in the assay with ATS95 and with C2A was “inactive” each time. The Potency result with CP185 is “inactive”. The outcome in the assay with CP191, in the assay on CP192, in the assay on CP194 and with CP201 was inactive.

On to `CC(C)=CCC/C(C)=C/CO`, for which the activity, negative = inhibition in assay [1] (setting [2]) is -3.97%. In addition, the Potency entry in the assay with 3D7, with 7G8, in the assay on AA1029, in the assay with AS120, with ATS189 and in the assay with ATS95 was “inactive” throughout. In addition, the Potency result in the assay on C2A and in the assay on CP185 was “inactive” throughout. The result with CP191, in the assay with CP192, in the assay with CP194 and in the assay with CP201 was inactive.

As for `Cc1c(I)c(=O)n(-c2ccccc2)n1C`, in assay [1] (setting [2]), the activity, negative = inhibition is 2.47%. Also, the Potency result in the assay with 3D7, in the assay with 7G8, in the assay on AA1029, in the assay with AS120, with ATS189 and with ATS95 was “inactive” each time. In addition, the Potency entry with C2A and in the assay on CP185 was “inactive” in each case. Moreover, the call with CP191, in the assay on CP192, in the assay on CP194 and in the assay on CP201 was inactive.

Take `CC(=O)SC[C@@H](Cc1ccccc1)C(=O)NCC(=O)OCc1ccccc1`: the values for the activity, negative = inhibition in assay [1] (setting [4]) and in assay [1] (setting [5]) were -4.01% and -5.82%, respectively. Besides, the Potency result in the assay on 3D7, with AA1029, in the assay on AS120, with ATS189, in the assay on ATS95 and in the assay on C2A was “inactive” throughout. In the assay on CP185, the Potency entry was “inactive”. The result with CP191, in the assay on CP192, in the assay with CP194 and with CP201 was inactive.
